# High-throughput results deposited in PubChem BioAssay by Center for Chemical Genomics, University of Michigan.
# Dicer inh: inhibitors of human Dicer processing of pre-microRNA | Q9UPY3 | 6% of 47,000 active | cat-ELCCA pre-miR-21 Dicer processing, chemiluminescence; active compounds read high | z-score at 25 µM | AID 1347074; in the data active means z-score above about 3, passing the limit was not always enough;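 further: plate controls were vehicle for no effect and no enzyme for full effect; higher signal means more uncleaved substrate so more Dicer inhibition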
# The depositor's hits bear a star. The sample as a whole holds a higher share of hits than the screen did.
SMILES,Dicer inh
NC(=S)N/N=C1\CCSc2ccc(F)cc21,-1.4
COc1ccc(-c2cc(NC(=O)Nc3ccccc3C#N)n(-c3ccc(Cl)c(Cl)c3)n2)cc1,0.48
Cc1nc2ccc(Br)cc2c(=O)o1,-0.27
O=C(NC(c1ccccc1)c1ccc2cccnc2c1O)c1ccccc1 (stereo unspecified),6*
Cc1cc2c(cc1C)NC(=O)c1ccccc1C(c1ccccc1)=N2,3.1*
O=S(=O)(Cc1ccc(Br)cc1F)c1ccccn1,1.8
CSC1=NC(C)(C)CCC(C)(C)N1,-0.69
CCOC(=O)c1cnc(NNC(=O)c2ccc(C(C)(C)C)cc2)nc1C(F)(F)F,2.2
O=C1CC(C(=O)Nc2cccc(Cl)c2)n2c(nc3ccccc32)N1 (stereo unspecified),1.3
COc1c(Cl)cc(Cl)cc1-c1cn2ccccc2n1,-0.51
Cc1ccc2nc(C(F)(F)F)cc(OC(C)C)c2c1,0.16
CNC(=O)N(CCS(=O)(=O)c1ccc(Cl)cc1)Cc1cccs1,-2.5
N#C/C(=C\Nc1ccccc1Cl)S(=O)(=O)c1ccccn1,-0.54
CC(=O)C(C)(C)OC(=O)NCc1cccs1,-3.2
O=C1Sc2ccc(S(=O)(=O)Nc3ccc(F)cc3)c3cccc1c23,3.5*
Cc1c(C)n(C(=O)CSc2nc(O)cc(=O)[nH]2)c2ccccc12,-1.2
O=C(Nc1cccc(O)c1)C1CC(c2cccc(Br)c2)=NO1 (stereo unspecified),0.55
COc1ccccc1-c1nc2ccccc2c(=O)o1,-1.8
S=C(NCCCNC1CCCCC1)Nc1cc(Cl)ccc1Cl,-1.2
COC(=O)C1=NOC2C(=O)N(c3ccc(OC)cc3)C(=O)C12 (stereo unspecified),1
CCCCSc1nnc2c(n1)OC(CC)=Nc1ccccc1-2,-0.65
Oc1c(C(Nc2ccccc2Cl)c2ccccn2)ccc2cccnc12 (stereo unspecified),14
CCOc1ccc(/C(O)=C2\C(=O)C(=O)N(c3nnc(C)s3)C2c2ccc(OC)c(OC)c2)cc1 (stereo unspecified),2.3
C/C(=N/NC(=O)c1ccccc1)C(=O)O,3.3*
Cn1nc(C(C)(C)C)cc1NC(=O)Nc1cccc2ccccc12,1.4
SMILES,Dicer inh
Cc1nn(-c2ccccc2)cc1/C=N/n1c(SCC(=O)c2ccccc2)nnc1-c1ccncc1,-1.1
O=C(CSc1nnc(-c2ccco2)n1-c1ccc(OCc2ccccc2)cc1)c1ccccc1,-0.72
CC(C)c1ccc(N2C(=O)/C(=C/N(C)C)SC2=S)cc1,0.36
CCCCC#Cc1cncc(C(=O)N/N=C/c2ccccc2)c1,-0.3
Cc1cn(CCC(=O)Nc2ccc(F)cc2)c2ccccc12,1.1
COCCOC(=O)C1=C(C)N=C2SCCC(=O)N2C1c1cccc(F)c1 (stereo unspecified),0.21
CN1C(=O)c2cccc3c(S(=O)(=O)NCCCCCC(=O)O)ccc1c23,-1.6
COc1ccc(-c2nnc(SCc3ccccc3C)o2)cc1,2.1
COc1ccc(S(=O)(=O)NCCC#N)cc1OC,0.71
COC(=O)C(O)(NC(=O)c1c(F)cccc1F)C(F)(F)F (stereo unspecified),-1.1
O=C(NNC(=S)Nc1ccccc1C(F)(F)F)c1ccc(-c2ccc(Cl)cc2)s1,4.3*
CCOC(=O)N1CCN(CC(O)COc2c(C)cc(C)cc2C)CC1 (stereo unspecified),3.3*
COCCCn1c2c(c(=O)[nH]c1=O)C(c1ccc(OC)cc1)C1=C(N2)c2ccccc2C1=O (stereo unspecified),-0.88
COC(=O)C1=C(C)NC2=C(C(=O)CC(C)(C)C2)C1c1cccc(Oc2ccccc2)c1 (stereo unspecified),0.19
C#CC(O)(c1ccc(OC)cc1)c1ccccc1F (stereo unspecified),4.1*
Nc1cnc(Sc2ccccc2)c(C(F)(F)F)c1,-0.79
CC1(C)CSC(=NC2CCCCC2)N1,3.2*
CC(C)OC(=O)Nc1cnccc1C(F)(F)F,-0.85
Cc1cc(F)ccc1S(=O)(=O)N(C(=O)c1ccncc1)c1ccc2oc(=O)sc2c1,6.5*
FC(F)(F)c1cccnc1SCc1ccc(Cl)cc1,-1.6
COc1ccccc1C1CC(=O)C2=C(C1)NC(C)=C(C(=O)OC1CCCC1)C2c1cccs1 (stereo unspecified),0.36
C=CCOC(=O)c1sc(N2C(=O)c3oc4ccccc4c(=O)c3C2c2ccccc2)nc1C (stereo unspecified),-0.59
CC(C)S(=O)(=O)C/C(N)=N/OS(=O)(=O)c1ccc(Cl)cc1,-1.5
NNC(=S)c1cc(Cl)cc(Cl)c1,-2.5
Cc1ccc2oc(-c3cc(Br)ccc3O)c(O)c(=O)c2c1,5.3*
SMILES,Dicer inh
CCOC(=O)Nc1nc2ccc(C)cc2s1,0.79
O=C(NCC1CC1)NC(=O)c1c(Cl)cccc1Cl,-2.1
CC1CN(c2ccc(S(N)(=O)=O)cc2[N+](=O)[O-])CC(C)O1 (stereo unspecified),0.31
CCC(c1ccccc1)c1nnc(N)s1 (stereo unspecified),4.2*
Cc1cccc2c1N(C(=S)Nc1cccc(Cl)c1)CCC2,-2.4
O=S(=O)(Nc1ccc(S(=O)(=O)Nc2ncccn2)cc1)c1ccc(F)cc1,0.39
CN(C)C(=O)Cc1c[nH]c2ccccc12,161
CC1CC(=O)N(c2cc(Cl)cc(Cl)c2)C(=O)C1,2.4
CSCCn1c(-c2ccccc2)cc(C(=O)Nc2ccc(-c3ccccc3)cc2)c1C,-1.9
C=CCN1C(=O)C(O)(CC(=O)c2cc(OC)ccc2OC)c2cc(Br)ccc21 (stereo unspecified),3.5*
CC(=O)c1ccccc1C(=O)c1ccc(Cl)cc1,59*
O=C(NCCCO)C(=O)NC1CCCCC1,-0.51
CC1C/C(=N\Nc2cc(Cl)cc(Cl)c2)c2cc(Cl)ccc2S1 (stereo unspecified),1.4
COc1cccc(-c2cnc(NCc3cccc(Br)c3)n2C)c1,-0.78
c1cc2c(cc1CNCCCN1CCOCC1)OCO2,5.8*
Cc1ccc(S(=O)(=O)CCSc2ncccn2)cc1,1.2
CCOc1ccc(S(=O)(=O)Nc2ccccn2)cc1C,0.48
Cc1c(Cl)cccc1-n1c(CCc2ccc(O)cc2)n[nH]c1=S,-0.8
CCOC(=O)C1=NOC2C(=O)N(c3ccccc3)C(=O)C12 (stereo unspecified),1.1
CCCCNC(=O)O/N=C(\C)c1ccc2cc(OC)ccc2c1,-1.2
CC(c1ccccc1)N1CNc2c(c(=O)n(C)c(=O)n2C)C1 (stereo unspecified),0.51
CC(C)(C)c1ccc(C(=O)NC(=O)Nc2cc(C(F)(F)F)cc(C(F)(F)F)c2)s1,1.4
COc1ccc(N2CC3CCc4ccccc4C3=N2)cc1 (stereo unspecified),-0.95
CCOC(=O)c1sc(SC)c2c1CCc1cnoc1-2,-0.76
Cc1cc(C)c2nc(-c3ccc(C(F)(F)F)cc3)oc(=O)c2c1,-1.3
Nc1nnc(SCC(=O)Nc2ccc(F)c(F)c2F)s1,-0.64
CC1CCN(CC(C)OC(=O)C2COc3ccccc3O2)CC1 (stereo unspecified),0.56
COc1ccc(/C(C#N)=C/c2cn[nH]c2)cc1,-0.82
O=C1CC(c2ccccc2)Sc2nc(-c3cccc4ccccc34)nn21 (stereo unspecified),0.94
